Results as given in PubChem BioAssay AID1794842 (National Center for Advancing Translational Sciences (NCATS), 2023).
Fewer than 10 of roughly 2,800 compounds were called active. These entries were drawn from the full list. A number with no mark means an inactive call. Calls follow the shape of the dose curve; as a rule, active = well fitted curve in the direction sought with a large enough effect; inconclusive = small, poorly fitted or top-dose-only effect, or another doubt; inactive = no such curve, though single readings can be large or run the other way.

Target: Metallo-beta-lactamase type 2 (Klebsiella pneumoniae) (UniProt C7C422)
Assay: qHTS to identify inhibitors of the New Delhi Metallo-beta-lactamase (NDM): Meropenem screen against the machine-based learning selections. Also: % of control where 0% means no effect.
Settings: Purified NDM-1, meropenem hydrolysis, absorbance 300 nm; series mostly up to 38.4 µM; activity change, negative = inhibition: at the top concentration
From the text: Assay Submitter (PI): James Inglese Ph.D., Patricia Dranchak Ph.D., Mahesh Aitha Ph.D. Assay Development and Screening Technology Laboratory (ADST) National Center for Advancing Translational Sciences (NCATS), Rockville, MD National Institute of Health (NIH), Bethesda, Maryland The metallo-beta-lactamases (MBL) are a main antibiotic resistance mechanism evolved by bacteria. There is an urgent clinical need for MBL inhibitors to mitigate this growing threat. To support a machine-based learning study, qHTS has been used to experimentally test inhibitors identified by prediction tools.
PROTOCOL TABLE (as described by Inglese et al., 2007) SEQUENCE No. (e.g., 1, 2, 3, etc.); […] (e.g., enzyme, Incubation, Reagent, etc.); VALUE; DESCRIPTION Primary Screen 1; NDM-1; 4 uL of 3 nM enzyme [2 nM final] in 50 mM HEPES (pH 7.0), 1 uM […], 0.01% Tween20; Use BioRaptr to dispense into two sets of Aurora black, clear bottom high base 1536-well plates 2; Compounds; 23 nL; Use Pin Tool (Wako) to transfer DMSO control and library compounds in DMSO 3; Incubate; >30 min 4a; Reagent; 2 uL of 50 uM nitrocefin [16.7 uM final] to one set of assay plates 4b; Reagent; 2 uL of 150 uM meropenem [50 uM final] to second set of assay plates 5a; Incubate; 15 min 5b; Incubate; 30 min 6a; Detector; Absorbance at 485 nm (bandwidth = 5 nm, 25 flashes/well) on Tecan Infinity 6b; Detector; Absorbance at 300 nm (bandwidth = 5 nm, 25 flashes/well) on Tecan Infinity NOTES (numbers refer to sequence above) 1; Column 1 of each plate received assay buffer without enzyme and columns 2-48 received enzyme for a final assay concentration of 2 nM. 2; Control plate contained DMSO in columns 1, 2, 3, and 4. 3; Compound interaction with enzyme. 4; Nitrocefin and meropenem substrates were prepared in the same assay buffer as step 1 for a final assay concentration of 16.7 uM and 50 uM, respectively, and added to all wells across respective sets of assay plates. 5; Default reader settings were applied for absorbance read at 485 nm (nitrocefin) or 300 nm (meropenem), bandwidth = 5 nm, 25 flashes/well. References: Inglese J, Shamu CE, Guy RK. 2007. Reporting data from high-throughput screening of small-molecule libraries. Nat Chem Biol. doi:10.1038/nchembio0807-438 Yasgar A, Shinn P, Jadhav A, Auld D, Michael S, Zheng W, Austin CP, Inglese J, Simeonov A. 2008. Compound Management for Quantitative High-Throughput Screening. J Lab Autom 13:79 - 89. doi:10.1016/j.jala.2007.12.004

Metallo-beta-lactamase type 2 (Klebsiella pneumoniae), sequence (C7C422 whole entry, looked up): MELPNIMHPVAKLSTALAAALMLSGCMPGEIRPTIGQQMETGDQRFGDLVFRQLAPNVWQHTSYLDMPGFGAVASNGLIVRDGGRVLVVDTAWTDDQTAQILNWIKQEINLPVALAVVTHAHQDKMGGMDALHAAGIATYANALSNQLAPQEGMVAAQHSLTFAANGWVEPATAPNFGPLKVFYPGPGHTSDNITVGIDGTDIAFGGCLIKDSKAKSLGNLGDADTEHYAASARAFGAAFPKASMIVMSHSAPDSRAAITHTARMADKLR

SMILES | activity change, negative = inhibition
O=C(Cc1c[nH]c2ncc(-c3ccsc3)cc12)NCc1cccnc1 | -0.817% [at 57.5 µM]
Cc1ccccc1-c1cnc2n[nH]c(-c3ccccc3)c2n1 | 2.04% [at 76.7 µM]
CC1(COc2cccnc2)COc2ccc(C(=O)Nc3ccc4[nH]ccc4c3)cc2N1 (stereo unspecified) | 16.2% [at 57.5 µM]
O=C(NCCc1cnc[nH]1)C1CCN(C2CCCCC2)CC1 | 0.443%
Cc1ccccc1NC(=O)c1cnc2c(c1)N(Cc1ccccc1)CCC2 | 4.53% [at 57.5 µM]
C=CCCC(CN1CCCOCC1)Oc1ccc(-c2ccccc2)nn1 (stereo unspecified) | -1.94%
COCCc1noc(CN(C)c2cc(C(C)C)nc3ccnn23)n1 | -1.68%
CCC(=O)N1CCC(Cc2nc(-c3ccccc3)n[nH]2)CC1 | 0.766%
Cc1cc(C(=O)N[C@H](C)c2c(-c3ccc(Cl)cc3)noc2C(=O)O)c(C)o1 | 53.2% [at 57.5 µM]
CC(=O)Nc1ccc(CN2CCC(N3CCCCCC3=O)CC2)cc1 | 0.422%
CC[C@H]1CN(C(=O)C(C)(C)C)CC[C@H]1CC(=O)NCCSC | 1.03% [at 57.5 µM]
O=c1[nH]c(-c2ccc(F)cc2)nc2c1CCN(S(=O)(=O)c1cccs1)C2 | 1.01%
O=C(O)c1cncc(N2CCC3(CC2)CNC(C(=O)O)C3)n1 (stereo unspecified) | 42.7%
COc1cccc(CN2CCOC[C@H](Oc3cccnc3)C2)c1 | 1.48% [at 57.5 µM]
O=C(O)[C@H]1C[C@@H](C(=O)NCc2ccccn2)CN(CC2CC2)C1 | 22.1%
O=C(CN1C(=O)NC(c2ccccc2Cl)C2=C1COC2=O)Nc1ccc(F)c(Cl)c1 (stereo unspecified) | 2.9%
COc1ccc(CN2CCNc3cnc(Nc4ccccc4)cc3C2)cn1 | 15% [at 57.5 µM]
Cc1noc([C@@H](C)NC(=O)Nc2cccnc2)c1C(=O)O | 49.7% [at 57.5 µM]
O=C(CCn1nnc(-c2ccccc2)n1)N1CCCC2(CCNCC2)CC1 | -4.15%
CC(C)CCNC1(Cc2cc(CN3CCOCC3)on2)COC1 | 8.33% [at 57.5 µM]
Cc1noc([C@@H]2CNC[C@H]2CO)n1 | 4.3%

SMILES | activity change, negative = inhibition
O=C(NCc1cccnc1)[C@@H]1C[C@@H](c2ccc(F)cc2)N(Cc2ccccc2)C1 | -0.331% [at 57.5 µM]
CC1=C[C@@H](CC#N)[C@H](C(C)C)C[C@H]1CC(=O)NC1CC1 | -1.03% [at 76.7 µM]
c1cncc(Nc2cc3c(cn2)CN(Cc2ccc4[nH]ccc4c2)CCN3)c1 | 1.18% [at 57.5 µM]
COc1ccc(-c2cc(-c3cccc(C(N)=O)c3)cn3cncc23)cc1 | 29.1% [at 57.5 µM]
NC(=O)Cc1c[nH]c2ncc(-c3ccc(F)cc3)cc12 | 12.5% [at 76.7 µM]
O=c1c2nc(NCc3ccccc3)ccc2ncn1Cc1ccccn1 | 18.9% [at 57.5 µM]
CCCS(=O)(=O)N1CCC(Oc2nccnc2N2CCOCC2)C1 (stereo unspecified) | 5.44%
CCCCCC(=O)Nc1nc2c(s1)C[C@@H]1[C@](C)(CO)[C@H](O)CC[C@@]1(C)[C@@H]2CC(=O)NCc1ccccc1 | 0.525%
CC[C@H]1CN(S(=O)(=O)c2c(C)noc2C)CC[C@H]1CC(=O)NCc1ccco1 | 1.93% [at 57.5 µM]
CC(C)c1noc([C@@H]2C[C@H](NC(=O)Nc3ccc(F)cc3)CN2C)n1 | -1.13% [at 57.5 µM]
COCCNC(=O)C[C@@H]1C[C@H]2O[C@H](CNC3CCCCC3)[C@@H](O)[C@H]2O1 | 0.285% [at 57.5 µM]
O=C(CSc1ccncc1)N1CCN2C(=O)N(Cc3ccccc3)C(=O)[C@H]2C1 | 27.2% [at 57.5 µM]
OC[C@H]1C[C@@H](NCc2cccc3c2OCO3)[C@H](O)[C@@H]1O | 7.96% [at 76.7 µM]
c1ccc(-c2cnc(Nc3ccncc3)c3c2CCO3)cc1 | 10.6% [at 76.7 µM]
CCC[S+](=O)([O-])N1CCN(C(=O)N2CC3CC(C2)[C@H]2CCCC(=O)N2C3)CC1 (stereo partly specified) | -3.2%
O=C(O)c1cc(-c2cccc(CO)c2)cc(S(=O)(=O)N2CCOCC2)c1 | 1.88%
COc1ccc(C2Cn3nnc(C(=O)N4CCN(C(=O)c5cc(F)ccc5Cl)CC4)c3CO2)cc1 (stereo unspecified) | -0.346%
Cc1ccccc1Nc1cnc2ccc(-c3cccc(CO)c3)nn12 | 63.5% [at 57.5 µM]
COc1ccccc1C(O)c1nc(Nc2ccncc2)n[nH]1 (stereo unspecified) | 13.5% [at 57.5 µM]
OC[C@]12CCCN[C@@H]1CCN(Cc1cccc(-c3ccccn3)c1)C2 | 1.81%
